64 compounds from the antibiotic and cytotoxicity screens of Wong et al. (2023) can be followed below.

Among all 39,000 compounds or so, about 3,300 (8.5%) were called active. The list comes from a sample in which actives are over-represented; it also holds similar structures and randomly drawn compounds.

The experiment deals with HepG2. Nature of the experiment: cytotoxicity call (relative viability < 0.9). The conditions noted are these: 10 µM.
For `Cc1noc(C)c1S(=O)(=O)N(C)C[C@@H]1OCCCC[C@H](C)Oc2ccc(NC(=O)Nc3cccc4ccccc34)cc2C(=O)N([C@H](C)CO)C[C@@H]1C`, the cytotoxicity call is “inactive”.

Regarding `C[C@H]1CN([C@@H](C)CO)C(=O)c2cc(NC(=O)c3ccncc3)ccc2O[C@H]1CN(C)Cc1ccc(Oc2ccccc2)cc1`, the cytotoxicity call was “inactive”.

Regarding `C[C@H](O)C#Cc1ccc2c(c1)O[C@H](CN(C)C(=O)c1ccncc1)[C@@H](C)CN([C@@H](C)CO)S2(=O)=O`, the cytotoxicity call was “inactive”.

For `O=C1CCC(=O)NCC/C=C/CCN1`, the cytotoxicity call was “inactive”.

`C[C@H]1CCCCO[C@H](CN(C)C(=O)Nc2ccc(C(F)(F)F)cc2)[C@@H](C)CN([C@@H](C)CO)C(=O)c2cc(NS(=O)(=O)c3ccc(Cl)cc3)ccc2O1`: the cytotoxicity call was “inactive”.

In the case of `Cc1ccc(S(=O)(=O)Nc2cccc3c2O[C@H](CN(C)C(=O)Nc2cccc4ccccc24)[C@@H](C)CN([C@H](C)CO)C3=O)cc1`, the cytotoxicity call is “inactive”.

With `C=CCC[C@H](Cc1ccc(F)cc1)C(=O)O[C@@H](CNC(=O)[C@@H](CC=C)CC(=O)N[C@@H](CO)Cc1ccccc1)c1ccccc1`, the cytotoxicity call was “inactive”.

With `C[C@@H]1CN([C@H](C)CO)C(=O)c2cc(NC(=O)c3ccncc3)ccc2O[C@@H](C)CCCCO[C@H]1CN(C)S(=O)(=O)c1ccc(Cl)cc1`, the cytotoxicity call was “active”.

`C[C@@H]1CN([C@H](C)CO)C(=O)c2cc(C#CC3(O)CCCC3)cnc2O[C@@H]1CN(C)S(=O)(=O)c1ccc(F)cc1`: the cytotoxicity call was “inactive”.

Take `C[C@H](CO)N1C[C@H](C)[C@@H](CN(C)Cc2ccc3c(c2)OCO3)Oc2ccc(NC(=O)Nc3cccc4ccccc34)cc2CC1=O`: the cytotoxicity call is “inactive”.

Consider `C[C@H]1CCCCO[C@H](CN(C)Cc2ccccc2)[C@@H](C)CN([C@@H](C)CO)C(=O)c2cc(NC(=O)Cc3ccccc3)ccc2O1`, for which the cytotoxicity call was “inactive”.

In the case of `C[C@@H]1CN([C@@H](C)CO)C(=O)c2cc(NC(=O)NC3CCCCC3)ccc2O[C@H]1CN(C)Cc1ccc(Oc2ccccc2)cc1`, the cytotoxicity call is “inactive”.

On to `C[C@@H]1CN([C@@H](C)CO)C(=O)c2cc(NC(=O)Nc3ccccc3)ccc2O[C@@H]1CN(C)S(C)(=O)=O`, for which the cytotoxicity call was “inactive”.

Regarding `C[C@H]1CN([C@@H](C)CO)C(=O)c2cccc(NC(=O)C3CC3)c2O[C@H]1CN(C)Cc1ccc2c(c1)OCO2`, the cytotoxicity call is “inactive”.

`C[C@@H]1CN([C@@H](C)CO)C(=O)Cc2cc(NC(=O)Nc3ccccc3)ccc2O[C@H]1CN(C)Cc1ccc(Oc2ccccc2)cc1`: the cytotoxicity call is “inactive”.

Regarding `Cc1noc(C)c1S(=O)(=O)N(C)C[C@@H]1OCCCC[C@@H](C)Oc2ccc(NC(=O)Nc3ccccc3)cc2C(=O)N([C@H](C)CO)C[C@@H]1C`, the cytotoxicity call is “inactive”.

For `O=C(Nc1ccc(C(F)(F)F)cc1)Nc1cccc(Cl)c1`, the cytotoxicity call is “active”.

Consider `O=c1cc[nH]c(=S)[nH]1`, for which the cytotoxicity call was “inactive”.

Turning to `CCCCC(=O)C1CCC(c2ccc(Cl)cc2)CC1` (centres undefined), the cytotoxicity call was “inactive”.

As for `C[C@H](CO)N1C[C@H](C)[C@H](CN(C)S(=O)(=O)c2ccc(Cl)cc2)Oc2ccc(NC(=O)c3ccncc3)cc2CC1=O`, the cytotoxicity call was “inactive”.

With `COCCN(C)C(=O)c1ccc2nnc([C@H]3CN(S(C)(=O)=O)CCN3C)n2c1`, the cytotoxicity call was “inactive”.

In the case of `COc1ccc(C#Cc2ccc3c(c2)[C@H]2[C@H](CCN2C(=O)Nc2ccc(C(F)(F)F)cc2)[C@H](CO)N3C)cc1`, the cytotoxicity call was “inactive”.

Turning to `CS(=O)(=O)Nc1ccc2c(c1)[C@H]1C[C@@H](CC(=O)NCc3ccc(-c4ccccc4)cc3)O[C@@H](CO)[C@H]1O2`, the cytotoxicity call was “inactive”.

On to `Cn1c(S(=O)(=O)CC(N)=O)nc2ccccc21`, for which the cytotoxicity call was “inactive”.

On to `CNS(=O)(=O)c1cc(OC)ccc1OC`, for which the cytotoxicity call was “inactive”.

As for `C[C@H](CO)N1C[C@H](C)[C@@H](CN(C)Cc2ccc(Cl)c(Cl)c2)Oc2ccc(NC(=O)Nc3ccccc3)cc2C1=O`, the cytotoxicity call is “inactive”.

Take `CC(C)C(=O)O`: the cytotoxicity call is “inactive”.

For `O=C(NCc1nc2ccccc2[nH]1)C1=C[C@H](c2ccc(Br)cc2)C[C@H](OCc2ccc(CO)cc2)O1`, the cytotoxicity call was “inactive”.

Consider `C[C@H]1CN([C@@H](C)CO)S(=O)(=O)c2ccc(Br)cc2O[C@@H]1CN(C)C(=O)Cc1ccccc1`, for which the cytotoxicity call was “inactive”.

Regarding `O=C(O)CC[C@H]1CCC(=O)N1`, the cytotoxicity call is “inactive”.

As for `Cc1ccc(S(=O)(=O)Nc2ccc3c(c2)CC(=O)N([C@H](C)CO)C[C@H](C)[C@@H](CN(C)Cc2ccc(Cl)c(Cl)c2)O3)cc1`, the cytotoxicity call was “inactive”.

On to `COc1ccc(NC(=O)N(C)C[C@@H]2OCCCC[C@@H](C)Oc3ccc(NS(=O)(=O)c4c(C)noc4C)cc3C(=O)N([C@@H](C)CO)C[C@H]2C)cc1`, for which the cytotoxicity call is “inactive”.

Consider `COc1ccc2c(c1)OCC(Cc1ccc(OC)c(O)c1)C2=O` (centres undefined), for which the cytotoxicity call was “active”.

Turning to `COc1ccc(NC(=O)N(C)C[C@@H]2OCCCC[C@@H](C)Oc3ccc(NC(=O)Nc4c(C)noc4C)cc3C(=O)N([C@@H](C)CO)C[C@H]2C)cc1`, the cytotoxicity call is “inactive”.

`CC1(C)OC2CC3C4CC(F)C5=CC(=O)C=CC5(C)C4(F)C(O)CC3(C)C2(C(=O)CO)O1` (centres undefined): the cytotoxicity call was “inactive”.

On to `C[C@@H]1CCCCO[C@H](CN(C)Cc2ccc3c(c2)OCO3)[C@@H](C)CN([C@@H](C)CO)C(=O)c2cc(NS(=O)(=O)c3ccccc3)ccc2O1`, for which the cytotoxicity call is “inactive”.

On to `CN1CCN(C)[C@@H](CO)C1`, for which the cytotoxicity call is “inactive”.

As for `COc1ccc(NC(=O)N(C)C[C@@H]2Oc3ccc(NC(=O)Cn4cnnn4)cc3C(=O)N([C@@H](C)CO)C[C@@H]2C)cc1`, the cytotoxicity call was “inactive”.

`C[N+](C)(C)CC(O)CC(=O)[O-]` (centres undefined): the cytotoxicity call is “active”.

Regarding `O=C(O)C1CCOCC1`, the cytotoxicity call is “inactive”.

On to `CCC(C)C(=O)OC1CC(C)C=C2C=CC(C)C(CCC3CC(O)CC(=O)O3)C21` (centres undefined), for which the cytotoxicity call is “inactive”.

`C[C@H](CO)N1C[C@H](C)[C@@H](CN(C)S(=O)(=O)c2ccc(F)cc2)Oc2ccc(NC(=O)C3CC3)cc2C1=O`: the cytotoxicity call is “inactive”.

As to `Cc1ccc(S(=O)(=O)Nc2ccc3c(c2)C(=O)N([C@@H](C)CO)C[C@@H](C)[C@@H](CN(C)Cc2ccc(Cl)c(Cl)c2)OCCCC[C@@H](C)O3)cc1`, the cytotoxicity call is “active”.

For the compound `COc1ccccc1C#Cc1ccc2c(c1)O[C@H](CN(C)Cc1ccncc1)[C@H](C)CN([C@H](C)CO)S2(=O)=O`, the cytotoxicity call was “active”.

For the compound `COc1cccc(NC(=O)N(C)C[C@H]2Oc3ncc(C#Cc4cccnc4)cc3C(=O)N([C@H](C)CO)C[C@H]2C)c1`, the cytotoxicity call was “inactive”.

Regarding `COc1ccc(NC(=O)N(C)C[C@H]2OCCCC[C@H](C)Oc3ccc(NS(=O)(=O)c4cccs4)cc3C(=O)N([C@@H](C)CO)C[C@@H]2C)cc1`, the cytotoxicity call was “inactive”.

For the compound `Cn1cnc([N+](=O)[O-])c1Sc1[nH]cnc2ncnc1-2`, the cytotoxicity call was “active”.

With `C[C@@H]1CCCCO[C@@H](CN(C)Cc2ccc(Cl)c(Cl)c2)[C@@H](C)CN([C@H](C)CO)C(=O)c2cc(NS(=O)(=O)c3ccc(Cl)cc3)ccc2O1`, the cytotoxicity call was “inactive”.

For the compound `CCC(=O)N(C)C[C@H]1Oc2ncc(C#C[C@H](C)O)cc2C(=O)N([C@H](C)CO)C[C@@H]1C`, the cytotoxicity call was “inactive”.

On to `Cc1ccc(N2C(=O)c3ccccc3[C@](C)(C(=O)NCCN3CCOCC3)[C@@H]2c2ccc(CO)cc2)nc1`, for which the cytotoxicity call is “inactive”.

For the compound `C[C@H](CO)N1C[C@H](C)[C@H](CN(C)S(=O)(=O)c2cn(C)cn2)Oc2ccc(NC(=O)NC3CCCCC3)cc2CC1=O`, the cytotoxicity call is “inactive”.

Turning to `C[C@H]1CN([C@@H](C)CO)C(=O)CCCn2nncc2CO[C@@H]1CN(C)C(=O)Nc1cccc2ccccc12`, the cytotoxicity call is “inactive”.

In the case of `CN1CCC(OC(c2ccccc2)c2ccccc2)CC1.Cl`, the cytotoxicity call is “inactive”.

As to `COc1c(O)cc2oc3cc(O)c(CC=C(C)C)c(O)c3c(=O)c2c1CC=C(C)C` [alpha-MANGOSTIN ], the cytotoxicity call is “active”.

With `C[C@@H]1CN([C@H](C)CO)C(=O)c2cc(NS(=O)(=O)c3ccc(Cl)cc3)ccc2O[C@@H](C)CCCCO[C@H]1CN(C)C(=O)C1CCCCC1`, the cytotoxicity call was “active”.

With `COc1ccc(CN(C)C[C@@H]2Oc3ccc(NC(=O)C4CC4)cc3CC(=O)N([C@@H](C)CO)C[C@H]2C)cc1`, the cytotoxicity call is “inactive”.

Turning to `C=C(C)C(=O)N1CCC=CC1=O`, the cytotoxicity call is “inactive”.

For `C[C@H]1CN([C@@H](C)CO)C(=O)c2cccc(NC(=O)Nc3ccc(F)cc3)c2O[C@@H]1CN(C)Cc1ccc(C(F)(F)F)cc1`, the cytotoxicity call was “inactive”.

Turning to `O=C(Nc1ccno1)N1CCOCC1`, the cytotoxicity call is “inactive”.

Regarding `Cc1noc(C)c1NC(=O)N(C)C[C@H]1OCCCC[C@@H](C)Oc2ccc(NC(=O)Nc3ccc(C(F)(F)F)cc3)cc2C(=O)N([C@@H](C)CO)C[C@H]1C`, the cytotoxicity call was “inactive”.

For `c1ncc(CC2CCNCC2)[nH]1`, the cytotoxicity call was “inactive”.

With `O=C(C[C@H]1C[C@H]2c3cc(NS(=O)(=O)c4ccc(F)cc4)ccc3O[C@H]2[C@H](CO)O1)NCc1ccccc1`, the cytotoxicity call is “inactive”.

Consider `CC(CCC(=O)O)C1CCC2C3C(O)CC4CC(O)CCC4(C)C3CC(O)C12C` (centres undefined), for which the cytotoxicity call is “inactive”.

As to `NC(=O)c1cccnc1N1CCN(C(=O)[C@@H]2CC(=O)N(C3CC3)C2)CC1`, the cytotoxicity call was “inactive”.
